Most compounds without a hit are left out; they make up all but 3.4% or so of the library.
TEAD-YAP block: TEAD-YAP interaction inhibition, primary screen, TEAD-YAP interaction inhibitor project, luminescence, HEK-TIYL cells; AID 1259422, 2018; TEAD-Gal4/YAP UAS-luciferase luminescence; inhibition, % at 9.12 µM; 640,000 compounds, 1.4% hits; in the data active = inhibition above about 32%;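 note: 0% = median of test compound wells and 100% = reference inhibitor wells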
FBW7 activator: FBW7 E3 ligase activators, primary screen, biochemical, AlphaScreen, human; AID 1259310, 2017; normalized activity (activation), % at 26.1 µM; F-box/WD repeat-containing protein 7 (Homo sapiens), Q969H0; AlphaScreen FBW7–phospho-cyclin E peptide binding, activator screen; 650,000 compounds, 0.13% hits; in the data active = normalized activity above about 1.9%;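 note: purified mutant Fbw7 with reduced substrate affinity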
MITF inh: MITF inhibitors, primary screen, biochemical, AlphaScreen, human; Microphthalmia-associated transcription factor (Homo sapiens), O75030; AlphaScreen MITF homodimerization, bead proximity signal; inhibition, % at 2.6 µM; 650,000 compounds, 0.91% hits; in the data active = inhibition above about 50%;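 note: 0% = vehicle wells with protein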
Target sequence (O75030 whole entry, looked up): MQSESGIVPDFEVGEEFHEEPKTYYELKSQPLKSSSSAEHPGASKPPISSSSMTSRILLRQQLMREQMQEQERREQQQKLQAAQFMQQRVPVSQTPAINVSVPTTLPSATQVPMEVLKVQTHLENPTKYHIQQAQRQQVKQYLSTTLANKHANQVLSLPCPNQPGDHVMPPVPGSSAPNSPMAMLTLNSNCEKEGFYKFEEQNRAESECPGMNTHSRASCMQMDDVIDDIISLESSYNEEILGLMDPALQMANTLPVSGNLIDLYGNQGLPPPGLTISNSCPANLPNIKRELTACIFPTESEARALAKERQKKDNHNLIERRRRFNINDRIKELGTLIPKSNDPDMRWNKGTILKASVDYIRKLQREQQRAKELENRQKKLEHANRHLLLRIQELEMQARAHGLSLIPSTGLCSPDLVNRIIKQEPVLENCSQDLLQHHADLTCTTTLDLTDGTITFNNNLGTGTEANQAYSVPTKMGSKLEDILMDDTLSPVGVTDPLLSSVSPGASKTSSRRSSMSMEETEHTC
GPR151 activ: activators of human GPR151, primary screen, cell-based, PathHunter beta-arrestin, luminescence. G-protein coupled receptor 151 (Homo sapiens), Q8TDV0. PathHunter beta-arrestin GPR151 cells. activation, % at 11.2 µM. 650,000 compounds, 1% hits; in the data active = activation above about 4.9%;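 note: 0% = median of compound wells and 100% = cells with positive control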
GPR151 conf act: GPR151 activators, triplicate retest, confirmation, cell-based, PathHunter beta-arrestin, luminescence. shares compounds with GPR151 activ. GPR151 PathHunter beta-arrestin cells, 90 min; % of EA-reagent control over plate median. activation, % at 11.2 µM. 6,700 tested, under 10 active;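 active = mean percent activation across replicates above the confirmation screen cutoff of 4.91%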
GPR119 ag: GPR119 activators in beta-arrestin cells, counter-screen for GPR151 activator project, cell-based, PathHunter beta-arrestin, luminescence, triplicate | shares compounds with GPR151 activ | 90 min; 0 = compound-well median, 100 = enzyme-acceptor control | activation, % at 11.2 µM | 6,700 compounds, 0.3% hits | AID 1508611, 2020;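 active = mean percent activation in the counterscreen above 29.09%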;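 note: counterscreen on off-target GPR119 to flag nonselective hits from the GPR151 activator screen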
* hit, by the source's call.

What do the screens show for `Cc1ccc(C(=O)N2CCN(C=O)CC2)c(Cl)c1`?
TEAD-YAP block: 4; FBW7 activator: 0; MITF inh: 16; GPR151 activ: 6.5*; GPR151 conf act: 0; GPR119 ag: -4

Results for O=C(c1cc2cc([N+](=O)[O-])ccc2oc1=O)N1CCCCC1 ?
TEAD-YAP block: 14; FBW7 activator: 0; MITF inh: 4; GPR151 activ: -1

Results for C/C(=N/NS(=O)(=O)c1ccc(C)cc1)c1c(O)c2ccccc2oc1=O ?
TEAD-YAP block: 9; FBW7 activator: 0; MITF inh: 9; GPR151 activ: 5.4*; GPR151 conf act: -1; GPR119 ag: -11

Results for C=C1CC[C@H](O)C/C1=C/C=C1\CCCC2(C)C1CCC2C(C)CCCC(C)C (stereo partly drawn) ?
TEAD-YAP block: -5; FBW7 activator: 0; MITF inh: 11; GPR151 activ: 1

How did COc1cccc(NC2=C(Cl)C(=O)N(c3ccc(C)cc3)C2=O)c1 do in these assays?
TEAD-YAP block: 4; FBW7 activator: 0; MITF inh: 11; GPR151 activ: -1

Results for O=c1c2cn[nH]c2nc(SCc2cccc([N+](=O)[O-])c2)n1-c1ccc(Cl)cc1 ?
TEAD-YAP block: -4; FBW7 activator: 1; MITF inh: 9; GPR151 activ: -1

What do the screens show for `CCN1CCN(C(=S)Nc2cccc(Cl)c2)CC1`?
TEAD-YAP block: 6; FBW7 activator: 0; MITF inh: 23; GPR151 activ: 5.8*; GPR151 conf act: 0; GPR119 ag: -4

Results for c1ccc(Nc2nc(Nc3ccncn3)nc3c2ncn3-c2ccsc2)cc1 ?
TEAD-YAP block: -61; FBW7 activator: 0; MITF inh: 1; GPR151 activ: 3

Results for COc1cc(-c2nc(Nc3ccc(OCc4ccccc4)cc3)c3ccccc3n2)cc(OC)c1OC ?
TEAD-YAP block: 10; FBW7 activator: 0; MITF inh: 5; GPR151 activ: 0

How did CCCCCn1c(=O)c2c(nc3n(Cc4ccc(OC)cc4)c(C)cn23)n(C)c1=O do in these assays?
TEAD-YAP block: 7; FBW7 activator: 0; MITF inh: 1; GPR151 activ: 4.9*; GPR151 conf act: -1; GPR119 ag: -7

How did COc1ccc(C(=O)N2CCC(N3CCCC3)CC2)cc1 do in these assays?
TEAD-YAP block: 0; FBW7 activator: 0; MITF inh: 31; GPR151 activ: 4

Results for CC(=O)Nc1cc(N2C(=O)C3C4C=CC(C4)C3C2=O)ccc1Cl (stereo not drawn) ?
TEAD-YAP block: -3; FBW7 activator: 0; MITF inh: -16; GPR151 activ: 2

Results for C=CCc1cc(OC)ccc1OCCCCN1CCOCC1 ?
TEAD-YAP block: -2; FBW7 activator: 0; MITF inh: 33; GPR151 activ: -1

What do the screens show for `COc1ccccc1Cn1c(-c2ccccc2)cn2c3c(=O)n(C)c(=O)n(C)c3nc12`?
TEAD-YAP block: 2; FBW7 activator: 0; MITF inh: 9; GPR151 activ: 0

How did COc1ccccc1-c1nc2s/c(=C\c3cccc([N+](=O)[O-])c3)c(=O)n2n1 do in these assays?
TEAD-YAP block: 4; FBW7 activator: 0; MITF inh: 2; GPR151 activ: 7.8*; GPR151 conf act: 0; GPR119 ag: 1

What do the screens show for `O=C(Cn1cc(/C=C/c2nc(O)c([N+](=O)[O-])c(=O)[nH]2)c2ccccc21)Nc1ccc(F)cc1`?
TEAD-YAP block: 9; FBW7 activator: 0; MITF inh: 14; GPR151 activ: 5.5*; GPR151 conf act: 0; GPR119 ag: 2

Results for COCCNC(=O)/C(C#N)=C/C1=C(N2CCOCC2)C(=C\c2ccccc2)/CC1 ?
TEAD-YAP block: 9; FBW7 activator: -1; MITF inh: 9; GPR151 activ: 2

Screening data as filed in PubChem.
